The text below walks through data of paper PMC7819943, “Rice protein-binding microarrays: a tool to detect cis-acting elements near promoter regions in rice”.

Over roughly 68,000 sequences, “fluorescence intensity (a.u.)” has its median near 9,100; the highest 2% begin near 16,000. For the sample, the highest values were picked, then their nearest neighbours and some sequences at random.

OsWRKY34, sequence (Q0JBA9 entry or part of it): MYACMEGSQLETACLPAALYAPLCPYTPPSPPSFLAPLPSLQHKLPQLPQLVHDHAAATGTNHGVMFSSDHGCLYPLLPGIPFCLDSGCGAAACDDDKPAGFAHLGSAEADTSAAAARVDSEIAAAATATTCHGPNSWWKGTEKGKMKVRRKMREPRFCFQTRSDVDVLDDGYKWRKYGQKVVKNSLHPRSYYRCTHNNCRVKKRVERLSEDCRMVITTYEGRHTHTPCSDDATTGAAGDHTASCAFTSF

This assay addresses OsWRKY34 (Oryza sativa, UniProt Q0JBA9 1-250). Nature of the assay: protein-binding microarray (RPBM); PBS, 2% BSA, 51.3 ng/ul salmon testes DNA, 50 uM zinc acetate, 200 nM TF, 25 C, 1 h; high values mean tight binding. The settings on record: protein: recombinant; tags: N-terminal polyhistidine and DsRed monomer fusion (pET32a); label: CyDye5-dUTP incorporated in the synthesized complementary strand; 3' TTTTT single-stranded linker to array surface; dsDNA, one strand shown. The procedure, abridged: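 An Axon 4000B scanner gave the binding signal as per-feature fluorescence intensity in arbitrary units. This followed washing of a custom Agilent array that had been incubated for 1 h at 25 °C with 200 nM protein in PBS, 2% BSA, salmon testes DNA and 50 µM zinc acetate. The proteins were transcription factors fused at the N-terminus to polyhistidine and DsRed, expressed in E. coli BL21-CodonPlus and purified on Ni–NTA.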
As to “ACTAGTGGGCTGCTTGGGTGGGGAGCCCGGGCCGGCAGATCGGAGTCACCTAGTGCAG”, the binding signal is 12000 fluorescence intensity (a.u.).
Regarding “CTGAACATGTTGTTCAGTTGGCCTCGTTTTCTCACCTTTGCGGAGTCACCTAGTGCAG”, the binding signal is 9320 fluorescence intensity (a.u.).
Then “AAATACTCCCTCCGTATTTTAATGTATGACACCGTTGACTCGGAGTCACCTAGTGCAG”, with 10300 fluorescence intensity (a.u.); and “TAGTCCGTTCTGTTGTCATCTACTACTCTTGTTTGTGTTTCGGAGTCACCTAGTGCAG”, with 16100 fluorescence intensity (a.u.); and “AATGTTTGACACCGTTGACTTTTTAACACATGTTTGACCGCGGAGTCACCTAGTGCAG”, with 39300 fluorescence intensity (a.u.).
Then “TTACCTTAGATTTGGTAGGGCTGGTTAGGGCTGGTTGGAGCGGAGTCACCTAGTGCAG”, with 8680 fluorescence intensity (a.u.); and “GTCGGGCGGGAGCGGTGCAGGGTGGAGGAGGTGGGCGGGGCGGAGTCACCTAGTGCAG”, with 22900 fluorescence intensity (a.u.).
“GGTGGGACGTGGTGGGCGTCAAGGCGGCGGTGGGAGGGGACGGAGTCACCTAGTGCAG”: the binding signal was 20400 fluorescence intensity (a.u.).
For the sequence “GGTTGGTGGTGGAGGTGGTCAAGGCGGTGGTTTTGGAGCCCGGAGTCACCTAGTGCAG”, the binding signal was 16400 fluorescence intensity (a.u.).
Then “AGATTTTTTTGAACTTTCTGTCTGGGTCGGCTGTTTGTGTCGGAGTCACCTAGTGCAG”, with 10500 fluorescence intensity (a.u.); and “GTGGGGTTGGAGGAGGGAGGGAGCTAGCTATAGTTGCTAGCGGAGTCACCTAGTGCAG”, with 9980 fluorescence intensity (a.u.).
As to “GGAGATCTTATACCCGATTTTACTGTTGAGGATTGTGACTCGGAGTCACCTAGTGCAG”, the binding signal is 8640 fluorescence intensity (a.u.).
In the case of “TGCAAAGTAGTAGTTGGGGATTTAATAGTGGCTTACAATACGGAGTCACCTAGTGCAG”, the binding signal is 8620 fluorescence intensity (a.u.).
For the sequence “ACGCCTACAATGGTACTGTGTTTTTTTTATGATAGCGGTGCGGAGTCACCTAGTGCAG”, the binding signal is 8060 fluorescence intensity (a.u.).
Then “CGTCCGGCCGCGAAACCGAGCCTTCTGACCACCGCCGAAACGGAGTCACCTAGTGCAG”, with 8050 fluorescence intensity (a.u.); and “GGTGGCGGTTGCGGGTGGAGGGCCGCGGCGGTGCGACGAACGGAGTCACCTAGTGCAG”, with 8480 fluorescence intensity (a.u.); and “CCTTGGGTGGGTACGGATTGGATTAGGGAGGGGAGCACAACGGAGTCACCTAGTGCAG”, with 17600 fluorescence intensity (a.u.).
As for “ATCTCCAAAATCAGTTTAACATCGCCTAATCCACGTCGGTCGGAGTCACCTAGTGCAG”, the binding signal was 8820 fluorescence intensity (a.u.).
As to “GTTGCTTACTACCTGGTATTAGTCATTGTGGGAGTAGTTCCGGAGTCACCTAGTGCAG”, the binding signal was 8160 fluorescence intensity (a.u.).
“ACACCGTTGACTTTTTAGTACGTATTTGACCATTCGTCTTCGGAGTCACCTAGTGCAG”: the binding signal is 36700 fluorescence intensity (a.u.).
For “TTTTAAAACTGCTGGGATTTTGCTTTCTGTTTCTTCAATGCGGAGTCACCTAGTGCAG”, the binding signal was 10900 fluorescence intensity (a.u.).
With “TGTTTGACCGTTCGTCTTATTAAAATTTTTTTGTGAAATACGGAGTCACCTAGTGCAG”, the binding signal is 8610 fluorescence intensity (a.u.).
With “GTTTCATCTTCTTGTGGGCTTTTCTGGTGAACTCAATTCACGGAGTCACCTAGTGCAG”, the binding signal was 8250 fluorescence intensity (a.u.).
Then “TGTTAACTTTTTAGTACGTGTTTGACTATTCGTTTTATTCCGGAGTCACCTAGTGCAG”, with 12800 fluorescence intensity (a.u.); and “ATGGCTCGGTGGTGCACTATTTTTTTTTTAACTTAATTTGCGGAGTCACCTAGTGCAG”, with 12100 fluorescence intensity (a.u.).
Then “TTCTTCACCGTTTTGTTTTCTCTGCGCCTCAAATTTCCTTCGGAGTCACCTAGTGCAG”, with 12000 fluorescence intensity (a.u.).
For the sequence “TTTCTTCTTCTCGTCTCTTCTCGCCGCCGCCGCCGCAATGCGGAGTCACCTAGTGCAG”, the binding signal was 9300 fluorescence intensity (a.u.).
Then “CACATGTTATTACCACCTCATTTTGCGTAAAACACTTAATCGGAGTCACCTAGTGCAG”, with 8460 fluorescence intensity (a.u.); and “CTCCGCCGTCGCGTCCCCGCCGCCGCCGCCCGCCTTCCCCCGGAGTCACCTAGTGCAG”, with 9960 fluorescence intensity (a.u.); and “AGGTAGTCAAGGTGGACTTATTCCTTTTGTTTCTTCCATTCGGAGTCACCTAGTGCAG”, with 8900 fluorescence intensity (a.u.).
Then “CTACCTCTATATTTTAATTTTAATGTATGACGTCGTTGACCGGAGTCACCTAGTGCAG”, with 11100 fluorescence intensity (a.u.); and “CTGTTGACTATCCATGCCATTTTTACCGATTAGTCTATCTCGGAGTCACCTAGTGCAG”, with 13800 fluorescence intensity (a.u.); and “ATCATTTAATTCCTGCGTTTTTCCTGCGATTCAATCAAACCGGAGTCACCTAGTGCAG”, with 11300 fluorescence intensity (a.u.).
Regarding “AGGAGTGTCTGGTTGGTTTCCGGGGTGTGTTGGGTGACTCCGGAGTCACCTAGTGCAG”, the binding signal was 29500 fluorescence intensity (a.u.).
Take “CTGGTCAGAGTCCCCAACCAAAAGCATTTCTCCTGCCTTCCGGAGTCACCTAGTGCAG”: the binding signal is 8660 fluorescence intensity (a.u.).
Then “TGTTGTGTGTTAGTTGTGGTGGTAGCATTTTTTCCTGGTACGGAGTCACCTAGTGCAG”, with 13000 fluorescence intensity (a.u.); and “AATGTGACCAAGCCAACTTAACTTATTATACTTCTTAGTTCGGAGTCACCTAGTGCAG”, with 8680 fluorescence intensity (a.u.).
Then “TCTGTTGTGCTCTTTCGTGTGATAGATCGATTTTTTGATTCGGAGTCACCTAGTGCAG”, with 10600 fluorescence intensity (a.u.).
For “CTTGTGGATTTCGTTCGAGTTCTTGTGGTTTTGGATCGGGCGGAGTCACCTAGTGCAG”, the binding signal is 9590 fluorescence intensity (a.u.).
In the case of “CTTCAACTTTCTCGTTTTCCGTCAGCACGCTTTCCAAACTCGGAGTCACCTAGTGCAG”, the binding signal is 9080 fluorescence intensity (a.u.).
Then “TGCTTGTACAGTTTCCGGTTTCTTTGCCATTTCGTTTACACGGAGTCACCTAGTGCAG”, with 20000 fluorescence intensity (a.u.); and “TGTGGTGCGTCTCCTCGTGCAGTTTTTGCCCTTGATTTGACGGAGTCACCTAGTGCAG”, with 11800 fluorescence intensity (a.u.).
Then “TCATTGACTTTTCGATCAACGTTTGACCATTTGTTTTATTCGGAGTCACCTAGTGCAG”, with 16700 fluorescence intensity (a.u.).
Then “ATAAACATAAACTTCCAACATTTCCGTCACATCATTCTAACGGAGTCACCTAGTGCAG”, with 8970 fluorescence intensity (a.u.).
